# In PubChem BioAssay (NCI):
# Where “and” joins values, the source holds several entries; their conditions need not be identical. Equal values may be shown once. Compounds without any hit were thinned out: in the full panel of roughly 79,000, 15% have a hit. Some compounds were tested as several samples or in several runs, with calls that do not always agree. Calls of active or inactive are those of the source. No stated cut-off is given here; in the data, active means growth inhibition above about 70%; inactive means the rest.
# Assay: NCI Yeast Anticancer Drug Screen. Data for the mlh1 rad18 strain (AID 175)
# Settings: S. cerevisiae mlh1 rad18 strain growth inhibition; at 50.0 µM; stronger effect = higher value
# In short: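 In this whole-cell yeast screen, a strain with altered DNA damage repair is challenged with compound, and its growth is measured against matched vehicle-treated controls.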
row,SMILES,growth inhibition
1,CN(C)c1ccc(C2CC(C)(O)Oc3cc4c(cc32)OCO4)cc1 (stereo not drawn),43.5% (inactive)
2,O=P(NC1CCCCC1)(OCc1ccccc1)OCc1ccccc1,34.8% (inactive)
3,COc1oc(C(=O)NC2CCCCC2)c(-c2ccc(Cl)cc2)c1S(=O)(=O)c1ccccc1,45.4% (inactive)
4,C[Si](C)(C)/C=C/CCNC(C#N)c1ccccc1 (stereo not drawn),90.3% (active)
5,CCOc1ccc(NC(=O)C2=C(C)NC(C)=C(C(=O)Nc3ccc(OCC)cc3)C2c2cccc([N+](=O)[O-])c2)cc1,59.9% (inactive)
6,CN(C)CCOC1(Cc2ccc(F)cc2)CCC(C(C)(C)C)CC1 (stereo not drawn),97.8% (active) and 99.3% (active)
7,CC1(C)CC(=O)C(/C=N/c2nc(-c3ccccc3)cs2)=C(O)C1,97% (active)
8,CC(=O)Nc1ccc2c(c1)Cc1cc(N=C3C=CC(=O)O3)ccc1-2,0.7% (inactive)
9,O=C1C=C(Cl)C(=O)C(c2ccc(Cl)cc2)=C1,91.6% (active)
10,CCCCCCCCCCCC(O)S(=O)(=O)O (stereo not drawn),17.4% (inactive)
11,CC(C)OC(=O)c1ccc(CCc2cc(O)c(Br)cc2O)cc1,85.2% (active)
12,CCc1cc(O)c(Cl)c(C)c1Cl,13.9% (inactive)
13,C(=Nc1ccc(-c2cc(-c3ccccc3)nc3ccc4ccccc4c23)cc1)c1ccccc1,57.6% (inactive)
14,CSc1nc(C)c(CCOC(C)=O)c(N=P(c2ccccc2)(c2ccccc2)c2ccccc2)n1,94.6% (active)
15,CS(=O)(=O)SCc1ccc([N+](=O)[O-])cc1,98% (active)
16,COC1=C(OC)C(=O)C(Sc2ccc3ccccc3c2)=CC1=O,89.6% (active)
17,COc1nc2c(c(=O)n1C)N=C(c1ccccc1)[C@H](C(CC(=O)c1ccccc1)c1ccccc1)C(c1ccccc1)N2 (stereo partly drawn),20.1% (inactive)
18,Cc1cc(-c2cc(C)c(O)c(C(C)(C)C)c2)cc(C(C)(C)C)c1O,70.5% (active) and 84.8% (active)
19,Nc1cc(N)c(N=Nc2cccc3c(S(=O)(=O)O)cccc23)cc1N=Nc1cc([N+](=O)[O-])ccc1O,65.7% (inactive)

row,SMILES,growth inhibition
1,Nc1ccc(F)cc1S,89.3% (active)
2,Brc1ccccc1-c1ncc(-c2ccccc2)o1,56.9% (inactive)
3,COc1cc(C2SCC(=O)N2c2ccc(-c3ccc(-n4c(-c5ccccc5)nc5ccccc5c4=O)cc3)cc2)ccc1O (stereo not drawn),73.7% (active)
4,Nc1ncnc2c1ncn2C1OC(CO)CC1O (stereo not drawn),89.5% (active) and 1.35% (inactive) and 82.9% (active)
5,COc1cc(CSc2ccc(O)cc2)cc(O)c1O,73.5% (active)
6,CCOC(=O)C1N=[N+](c2ccccc2)C(=O)/C1=C\n1c(=S)[nH]c2ccc([N+](=O)[O-])cc21 (stereo not drawn),5.05% (inactive)
7,CNC(=O)OCc1c(COC(=O)NC)c2n(c1C)-c1ccc(OC)cc1CCC2,86.9% (active)
8,O=C(NNc1ccccc1)c1ccc(Cl)c(Cl)c1,44.9% (inactive)
9,Cc1ccc(CC2(OCCN(C)C)CCC(C(C)(C)C)CC2)cc1 (stereo not drawn),99.5% (active) and 99.4% (active)
10,C[C@]12CC[C@H](O)CC1=CC[C@@H]1C2CC[C@]2(C)C(=O)NC(=O)CC12 (stereo partly drawn),70.3% (active)
11,CCCC/C=C/C(C)(C(=O)OCC)C(=O)OCC,70.2% (active)
12,CCc1c(Cl)c(C)cc(O)c1Cl,89.5% (active)
13,O=C(/C=C(/c1ccccc1)N1CCCCC1)c1ccccc1,89.3% (active)
14,CCCC(=O)Oc1ccc(/C=N/NC(N)=S)nc1,19.1% (inactive)
15,CCc1nc2ccc(NCCN(C)C)c3c(=O)c4ccccc4n1c23,83.8% (active)
16,Cc1sc2ccc3ccccc3c2[n+]1C,86.7% (active) and 96.7% (active)
17,COc1c(O)c(C=O)c(Br)c(C=O)c1O,99% (active)
18,Cc1ccc(Cl)cc1NC(=O)OCCN(C)C(=O)Nc1cc(Cl)ccc1C,62% (inactive)
19,Cc1nc2ccccc2nc1NNc1ccccc1,56.6% (inactive)
